A word on the inhibition: it is the drop in the measured response relative to a control, in per cent.

Test [1] concerns the target PEG-3 (UniProt Q6IN02). Kind of test: inhibition of PEG-3 promoter-driven reporter – cell-based, HeLa, luciferase, CREF/GAPDH counter-screen panel, dose response (AID 624167). Particulars: CREF/GAPDH counter-screens; HeLa PEG-Prom luciferase reporter, overnight, run 1, dose range 1, at 100 µM (top of the series) unless noted.
In test [2] the target is PEG-3 (UniProt Q6IN02). The description is as above. Particulars: CREF/GAPDH counter-screens; HeLa PEG-Prom luciferase reporter, overnight, run 2, dose range 1, at 100 µM (top of the series) unless noted. Background: Counterscreens check selectivity or assay interference.
Sequence of PEG-3 (Q6IN02 whole entry, looked up): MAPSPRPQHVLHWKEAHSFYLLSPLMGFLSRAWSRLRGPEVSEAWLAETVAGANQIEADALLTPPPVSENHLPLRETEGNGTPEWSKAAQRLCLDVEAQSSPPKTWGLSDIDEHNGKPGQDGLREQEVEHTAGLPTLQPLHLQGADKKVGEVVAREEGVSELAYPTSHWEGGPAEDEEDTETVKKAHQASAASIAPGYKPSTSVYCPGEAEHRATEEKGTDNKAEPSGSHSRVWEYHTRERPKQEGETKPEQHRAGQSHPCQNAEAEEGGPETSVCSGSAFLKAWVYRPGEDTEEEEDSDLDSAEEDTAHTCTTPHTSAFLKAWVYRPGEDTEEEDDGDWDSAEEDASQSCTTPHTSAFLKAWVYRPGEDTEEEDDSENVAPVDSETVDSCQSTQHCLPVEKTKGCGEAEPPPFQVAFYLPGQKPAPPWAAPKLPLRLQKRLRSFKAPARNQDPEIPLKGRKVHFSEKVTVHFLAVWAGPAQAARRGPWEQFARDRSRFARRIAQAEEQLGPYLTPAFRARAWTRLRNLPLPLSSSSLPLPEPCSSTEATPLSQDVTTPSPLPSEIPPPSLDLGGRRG
The test system of test [3] is Rat fibroblasts (CREF). The description is as above. Conditions: CREF/GAPDH counter-screens; run 1, dose range 1, at 100 µM (top of the series).
In test [4] the test system is Rat fibroblasts (CREF). Described as above. Conditions: CREF/GAPDH counter-screens; run 2, dose range 1, at 100 µM (top of the series).
Test [5] has as its target Tumor necrosis factor receptor superfamily member 10B (Homo sapiens) (UniProt O14763). Kind of test: viability loss of caspase-8 NB7 cells with TRAIL – with/without TRAIL, luminescence panel, confirmation (AID 651596). Conditions: NB7 neuroblastoma + caspase-8, TRAIL sensitization, NB7 Caspase-8, with TRAIL, mean of runs, at 10 µM, stronger effect = higher value.
Assay in test [6]: as above
Particulars: NB7 neuroblastoma + caspase-8, without TRAIL, NB7 Caspase-8, without TRAIL, mean of runs, at 10 µM.

Sequence of Tumor necrosis factor receptor superfamily member 10B (Homo sapiens) (O14763 whole entry, looked up): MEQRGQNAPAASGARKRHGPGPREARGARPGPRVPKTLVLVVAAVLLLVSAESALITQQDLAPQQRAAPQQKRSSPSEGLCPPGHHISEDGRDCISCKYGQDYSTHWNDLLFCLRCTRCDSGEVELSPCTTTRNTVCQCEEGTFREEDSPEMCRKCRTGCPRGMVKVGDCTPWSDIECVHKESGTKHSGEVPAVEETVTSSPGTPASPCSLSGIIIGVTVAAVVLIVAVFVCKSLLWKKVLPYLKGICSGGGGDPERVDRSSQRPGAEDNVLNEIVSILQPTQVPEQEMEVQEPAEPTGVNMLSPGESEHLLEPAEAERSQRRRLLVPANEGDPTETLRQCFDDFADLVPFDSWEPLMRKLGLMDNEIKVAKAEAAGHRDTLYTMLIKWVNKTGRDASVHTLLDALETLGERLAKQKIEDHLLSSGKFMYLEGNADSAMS

In the case of `Cc1cc(S(=O)(=O)c2ccc(Cl)cc2)nc(S(=O)(=O)c2ccc(Cl)cc2)c1C#N`, the inhibition was 99.1% in the test with PEG-3 [1], 101% with PEG-3 [2], 98.2% with Rat fibroblasts (CREF) [3] and 98.8% in the test on Rat fibroblasts (CREF) [4].
As to `Cc1csc(NC(=O)c2ccc(N3CCCC3=O)cc2)n1`, the inhibition came out at 88.6% with PEG-3 [1], 78.1% with PEG-3 [2], 88.8% in the test with Rat fibroblasts (CREF) [3] and 90.4% in the test on Rat fibroblasts (CREF) [4]. Besides, the activity turned out to be 77.3% in test [5] and 73.5% in test [6].
With `CS(=O)(=O)c1ccc(-c2sc3ccccc3c2C#CCCO)cc1`, the inhibition in the test with PEG-3 [1] turned out to be 96%; with PEG-3 [2], 97.9%; with Rat fibroblasts (CREF) [3], 95.2%; with Rat fibroblasts (CREF) [4] it was 95.7%.
On to `CCCCCN1C=CC(=C2C(=O)c3ccccc3C2=O)C=C1`, for which the inhibition with PEG-3 [1] stood at 102%; with PEG-3 [2] it was 99.1%; in the test with Rat fibroblasts (CREF) [3], 98.2%; in the test on Rat fibroblasts (CREF) [4], 98.3%.
As for `C(=Cc1cnc2ccccc2n1)c1ccc2c(c1)OCO2`, the inhibition with PEG-3 [1] was determined as 94.6%; with PEG-3 [2] it was 98.4%; in the test on Rat fibroblasts (CREF) [3], 95.9%; in the test with Rat fibroblasts (CREF) [4], 95.7%. Further, the activity in test [5] turned out to be 92.9%; in test [6] it was 92.6%.
For `CC1CCN(c2ccc(-c3cccc(NC(=O)C(F)(F)F)c3)nn2)CC1`, the inhibition is 93.8% with PEG-3 [1], 94.5% with PEG-3 [2], 99.2% in the test with Rat fibroblasts (CREF) [3] and 99.5% in the test with Rat fibroblasts (CREF) [4]. For the same compound, the results for the activity in test [5] and in test [6] were 97.5% and 97.7%, respectively.
With `C/C(=N/NC(=O)c1cc(C2CC2)[nH]n1)c1cccs1`, the inhibition in the test with PEG-3 [1] worked out at 92.3%; with PEG-3 [2] it was 87.2%; in the test on Rat fibroblasts (CREF) [3], 95.4%; with Rat fibroblasts (CREF) [4], 96.2%. For the same compound, the activity in test [5] and in test [6] was 70.8% in each case.
As to `COCCn1c(C)cc(C(=O)CSc2nnc(C)s2)c1C`, the inhibition in the test with PEG-3 [1] was found to be 96.1%; with PEG-3 [2], 94.9%; with Rat fibroblasts (CREF) [3], 90.8%; in the test with Rat fibroblasts (CREF) [4], 90.7%. Moreover, the activity in test [5] was 53.5%; in test [6], 49%.
Turning to `Cc1ccccc1-c1nc(-c2ccccn2)no1`, the inhibition in the test with PEG-3 [1] stood at 96.7%; with PEG-3 [2], 92%; with Rat fibroblasts (CREF) [3], 99.5%; in the test on Rat fibroblasts (CREF) [4], 99.3%. For the same compound, the activity in test [5] turned out to be 88.8%; in test [6] it was 86.8%.
As to `O=C(NCCc1ccccc1F)c1ccc2c(c1)OCCO2`, the inhibition with PEG-3 [1] came out at 98.5%; with PEG-3 [2] it was 102%; in the test with Rat fibroblasts (CREF) [3] it was 100%; with Rat fibroblasts (CREF) [4] it was 99.8%. The activity was determined as 90.4% in test [5] and 91% in test [6].
For the compound `COCCn1c(C)cc(C(=O)COC(=O)c2cccc(O)c2)c1C`, the inhibition in the test with PEG-3 [1] was 89.5%; with PEG-3 [2], 91.3%; in the test with Rat fibroblasts (CREF) [3], 98.3%; in the test with Rat fibroblasts (CREF) [4], 97.1%. The activity in test [5] was determined as 86.2%; in test [6], 87.7%.
With `COc1ccc(/C=N/Nc2nncc3ccccc23)cc1`, the inhibition with PEG-3 [1] turned out to be 92.6%; with PEG-3 [2], 95.4%; in the test with Rat fibroblasts (CREF) [3] it was 97.8%; in the test with Rat fibroblasts (CREF) [4], 98.9%. Further, the activity in test [5] turned out to be 97.3%; in test [6], 97%.
Consider `CCOC(=O)Cc1csc(NC(=S)NC(=O)c2ccc(Cl)cc2)n1`, for which the inhibition in the test with PEG-3 [1] stood at 77.7%; with PEG-3 [2], 73.4%; in the test with Rat fibroblasts (CREF) [3] it was 88%; with Rat fibroblasts (CREF) [4] it was 86.8%. Besides, the activity is 65.1% in test [5] and 63.8% in test [6].
On to `CN(C)CCCN(C(=O)c1ccc(S(=O)(=O)N2CCc3ccccc3C2)cc1)c1nc2ccc(F)cc2s1`, for which the inhibition with PEG-3 [1] is 102%; with PEG-3 [2] it was 98.9%; with Rat fibroblasts (CREF) [3], 99%; in the test on Rat fibroblasts (CREF) [4], 98.9%. Further, the activity in test [5] stood at 48.5%; in test [6], 17.1%.
`COc1ccc(OCc2cccc(C(=O)O)c2)cc1`: the inhibition with PEG-3 [1] is 98.7%; with PEG-3 [2] it was 102%; in the test on Rat fibroblasts (CREF) [3], 90.9%; in the test with Rat fibroblasts (CREF) [4], 89.6%. In addition, the activity was found to be 62.9% in test [5] and 55.2% in test [6].
Turning to `O=C(c1ccc(Cl)cc1)N1CCCCC(Sc2nnc(-c3ccc4c(c3)OCO4)o2)C1=O` (stereo not given), the inhibition was found to be 93.2% with PEG-3 [1], 67.1% in the test with PEG-3 [2], 98% in the test with Rat fibroblasts (CREF) [3] and 85.5% in the test with Rat fibroblasts (CREF) [4]. In addition, the activity is 75.8% in test [5] and 72.6% in test [6].
`Cc1ccccc1OCC(O)CNC1CCC(NCC(O)COc2ccccc2C)CC1` (stereo not given): the inhibition with PEG-3 [1] worked out at 94.1%; with PEG-3 [2], 95.8%; with Rat fibroblasts (CREF) [3], 98.1%; in the test on Rat fibroblasts (CREF) [4], 97.9%. Moreover, the activity was 94.4% in test [5] and 99.8% in test [6].
Turning to `C=CCn1c(C)cc(C(=O)CN2C(=O)c3ccccc3S2(=O)=O)c1C`, the inhibition with PEG-3 [1] came out at 94.5%; with PEG-3 [2], 96.6%; with Rat fibroblasts (CREF) [3], 99.2%; in the test with Rat fibroblasts (CREF) [4], 96.4%. In addition, the activity in test [5] came out at 88.8%; in test [6], 91.4%.
Regarding `Cc1csc(NC(=O)c2cn3ccccc3n2)n1`, the inhibition worked out at 99% with PEG-3 [1], 99.7% in the test with PEG-3 [2], 99.8% with Rat fibroblasts (CREF) [3] and 99.8% in the test with Rat fibroblasts (CREF) [4]. Also, the activity in test [5] is 89.6%; in test [6], 89.8%.
Regarding `OCC1OC(n2ccc3c(NO)ncnc32)C(O)C1O` (stereo not given), the inhibition with PEG-3 [1] is 99.4%; in the test with PEG-3 [2], 101%; in the test on Rat fibroblasts (CREF) [3], 95.4%; in the test with Rat fibroblasts (CREF) [4] it was 94.6%. In addition, the activity was 98.8% in test [5] and 99.1% in test [6].
As to `Fc1ccc(-c2nnc(NC3=NCCCCC3)o2)cc1`, the inhibition was determined as 94.9% with PEG-3 [1], 97.3% with PEG-3 [2], 95.2% in the test on Rat fibroblasts (CREF) [3] and 94% in the test with Rat fibroblasts (CREF) [4]. Also, the activity worked out at 76% in test [5] and 77.7% in test [6].
For `Cc1ccc(-c2nc(-c3ccccn3)no2)cc1`, the inhibition with PEG-3 [1] was found to be 99.3%; with PEG-3 [2], 96%; with Rat fibroblasts (CREF) [3], 100%; in the test on Rat fibroblasts (CREF) [4] it was 99.7%. Further, the activity in test [5] worked out at 96.8%; in test [6], 96.3%.
For `CCOc1ccc(NC(=O)c2ccccn2)cc1`, the inhibition with PEG-3 [1] is 88.8%; with PEG-3 [2] it was 91.5%; with Rat fibroblasts (CREF) [3], 97.1%; in the test with Rat fibroblasts (CREF) [4] it was 95.5%. Further, the activity in test [5] was 92.4%; in test [6], 89.9%.
As to `c1cc2c(cc1C1=NNC(=NC3CC3)SC1)OCCO2`, the inhibition with PEG-3 [1] was 98.9%; in the test with PEG-3 [2], 99%; in the test with Rat fibroblasts (CREF) [3] it was 99.2%; in the test with Rat fibroblasts (CREF) [4], 91.3%. Further, the activity in test [5] turned out to be 93.3%; in test [6] it was 90.9%.
Regarding `Cc1cc(C(=O)CN2C(=O)c3ccccc3S2(=O)=O)c(C)n1CC1CCCO1` (stereo not given), the inhibition with PEG-3 [1] was 102%; with PEG-3 [2] it was 99.2%; in the test with Rat fibroblasts (CREF) [3] it was 99.2%; in the test with Rat fibroblasts (CREF) [4], 89.4%. Also, the activity in test [5] was 87.9%; in test [6], 89%.
With `CCOC(=O)c1cnc(Nc2nc3ccccc3o2)nc1C`, the inhibition was determined as 85.5% in the test with PEG-3 [1], 81.8% with PEG-3 [2], 92% with Rat fibroblasts (CREF) [3] and 93% in the test with Rat fibroblasts (CREF) [4]. The figures for the activity in test [5] and in test [6] were 92.1% and 91.1%, respectively.
Consider `Cc1ccc(C(=O)Nc2ncc([N+](=O)[O-])s2)cc1`, for which the inhibition with PEG-3 [1] worked out at 91.3%; in the test with PEG-3 [2], 96.1%; in the test on Rat fibroblasts (CREF) [3] it was 85.9%; with Rat fibroblasts (CREF) [4] it was 88.8%. The activity in test [5] worked out at 68%; in test [6] it was 62.8%.
For `Cc1ccc2nc(NC(=O)c3ccccn3)sc2c1`, the inhibition with PEG-3 [1] is 99.4%; in the test with PEG-3 [2], 98.6%; with Rat fibroblasts (CREF) [3], 94.5%; with Rat fibroblasts (CREF) [4], 95.5%. Also, the activity in test [5] is 94%; in test [6], 93.7%.
With `O=C(Cn1ncc(Cl)c(Cl)c1=O)N1CCc2ccccc21`, the inhibition worked out at 99.5% with PEG-3 [1], 98.6% with PEG-3 [2], 96.2% in the test with Rat fibroblasts (CREF) [3] and 95.5% in the test with Rat fibroblasts (CREF) [4]. Moreover, the activity in test [5] amounted to 99.5%; in test [6], 99.6%.
Turning to `COc1cc(/C=N/O)ccc1OCc1ccc(C(=O)O)cc1`, the inhibition with PEG-3 [1] is 88.6%; with PEG-3 [2], 90.2%; in the test on Rat fibroblasts (CREF) [3] it was 92%; in the test on Rat fibroblasts (CREF) [4], 91.3%. For the same compound, the values for the activity in test [5] and in test [6] were 72.7% and 65.7%, respectively.
Consider `O=C(CN1C(=O)c2ccccc2S1(=O)=O)c1ccc2c(c1)OCCCO2`, for which the inhibition with PEG-3 [1] came to 98.1%; in the test with PEG-3 [2] it was 98.8%; in the test on Rat fibroblasts (CREF) [3], 99.7%; in the test with Rat fibroblasts (CREF) [4], 99.4%. Further, the activity in test [5] turned out to be 95.4%; in test [6] it was 94.1%.

Values taken from PubChem BioAssay.
